# Reference: PubChem BioAssay
# Several values for one entry are separate records, joined by “and”; a condition that tells them apart may be missing. Equal values may be shown once. Activity calls are given as the source filed them.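 How the source made its calls, unless noted: active means thallium flux through the channel raised or lowered by more than 3 SD from vehicle-only wells, actives on both sides; inactive means the rest.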
# Key:
# [1] = tested on: Hepatitis C virus NS3 helicase; test: blockers of NS3h binding to DNA – biochemical, fluorescence polarization, NIH Clinical Collection, primary screen (AID 743270; call rule not given here); conditions: NS3 helicase binding to Cy5-dT15 DNA, stronger effect = higher value, concentration not given here
# [2] = molecular target: Single-stranded DNA-binding protein (Escherichia coli (strain K12)) (UniProt P0AGE0); test: SSB-ssDNA binding inhibitors – biochemical, fluorescence polarization, NIH Clinical Collection, counter-screen for HCV NS3 helicase inhibitor project (AID 743271; in the data active means inhibition above about 28%); conditions: E. coli SSB-DNA binding, stronger effect = higher value, concentration not given here
# [3] = compounds distorting NS3 helicase fluorescence signal – biochemical, NIH Clinical Collection, artefact control for HCV NS3 helicase inhibitor project (AID 743272; call rule not given here;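 further: HCV NS3 helicase with a Cy5 labelled single stranded DNA probe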); conditions: fluorescence interference counterscreen, HCV NS3 helicase assay; stronger effect = lower value
# [4] = Wnt pathway potentiators raising nuclear beta-catenin – imaging, WNT3A-conditioned medium, mouse C2C12, NPC library, primary screen (AID 1117326; in the data active means nuclear beta-catenin stimulation mostly above about 4.2%, no sharp cut-off; inactive means mostly below about 10%); conditions: stronger effect = higher value
# [5] = stimulators of insulin release from INS-1E, primary screen, cell-based, 5 mM glucose, NPC library (AID 1117329;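 active means compound raises insulin release from rat beta cells at 5 mM glucose, no numeric limit stated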); conditions: rat INS-1E insulin secretion, at 10 µM, stronger effect = higher value
# [6] = growth inhibition of GSK3B-pretreated HCT116 cells – cell-based, CellTiter-Glo, 0.2 to 20 µM (AID 1117336;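 active means compounds lowering colon cancer cell viability after pretreatment blocking the GSK3B kinase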); conditions: HCT116 viability after GSK3B inhibitor, at 20 µM, stronger effect = higher value
# [7] = inhibition of endothelial tube formation, primary screen, imaging, VEGF stimulated, CD31 staining, tube area, NPC library (AID 1117340;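 active means compound that reduces growth-factor-driven endothelial tube area in a mixed cell culture, no cutoff stated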); conditions: VEGF-stimulated ADSC/ECFC co-culture, at 10 µM, stronger effect = higher value
# [8] = GLP1 release stimulators, primary, NCI-H716, NPC library (AID 1117341;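 active means compound raises GLP1 secretion from the human gut endocrine cells, with no numeric limit stated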); conditions: NCI-H716 cells, at 10 µM, stronger effect = higher value
# [9] = HCT116 colon cancer cell growth inhibition, primary screen, CellTiter-Glo luminescence, NPC library (AID 1117342;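 active means compounds that lower survival of HCT116 colon cancer cells in the luminescence readout, no numeric limit stated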); conditions: at 20 µM (top of the series)
# [10] = reduced SW480 viability measured with CellTiter-Glo, NPC library, primary (AID 1117343;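 active means compounds that lower viability of the colon cancer cells in the luminescence readout, with no numeric limit stated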); conditions: CellTiter-Glo luminescence; at 20 µM (top of the series)
# [11] = NPC library primary testing for decreased DLD-1 cell viability via CellTiter-Glo (AID 1117346;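 active means compounds that lower survival of DLD-1 colon cancer cells in the luminescence readout, no cutoff given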); conditions: DLD-1 viability, CellTiter-Glo luminescence; at 20 µM (top of the series)
# [12] = molecular target: 6-phosphogluconate dehydrogenase, decarboxylating (Homo sapiens) (UniProt P52209); test: inhibition of human phosphogluconate dehydrogenase – biochemical, recombinant enzyme, NADPH absorbance, primary screen (AID 1159550;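 active means at least 20% inhibition of 6-phosphogluconate dehydrogenase activity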); conditions: recombinant 6PGD, NADPH absorbance 341 nm; at 10 µM; stronger effect = higher value
# [13] = EMT-state selective cytotoxicity in co-culture – imaging, PC-3E GFP, TEM4-18 mCherry, primary screen (AID 1345086;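 active means compounds killing one labelled cell type while sparing the other, by normalised counts and ratio limits, not self-fluorescent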;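 on all read-outs here: cells exposed to compound for 72 h before imaging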;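 on red/green cell ratio (normalised): normalised mesenchymal count divided by normalised epithelial count so high means epithelial killing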); conditions: PC-3E GFP / TEM4-18 mCherry co-culture, imaging cell counts, at 1 µM; for red/green cell ratio (normalised): actives lie on both sides, counts scaled to control wells, 1 = unselective
# [14] = MELAS cybrid and Rieske KO viability enhancers – cell-based, MELAS cybrids, Rieske KO mouse fibroblasts, CellTiter-Glo, primary screen (AID 1508586;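 active means mean z-score across replicates of 1.96 or higher in either the MELAS or the Rieske mutant cell line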;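 further: z relative to plate mean and SD of compound and empty wells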); conditions: low glucose
# [15] = molecular target: NAD(+) hydrolase SARM1 (Homo sapiens) (UniProt Q6SZW1); test: blocking NAD cleavage by SARM1 SAM-TIR – cell lysate, NAD-Glo luminescence (AID 1508614;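 active means compound whose remaining NAD level is above about 45 nM, limit read from the data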); conditions: SAM-TIR HEK293T lysate NADase, at 1 µM, stronger effect = higher value
# [16] = molecular target: Mitogen-activated protein kinase 7 (Homo sapiens) (UniProt Q13164); test: Gal4-ERK5 driven luciferase induction – cell-based, HTS, primary screen (AID 1508626;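 active means luciferase signal above three times the same-plate solvent-only control wells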;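 further: luciferase driven by Gal4-ERK5 fusion binding five Gal4 sites before minimal TATA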); conditions: HeLa Gal4-ERK5 transactivation, 18 h, at 5 µM, stronger effect = higher value
# F380Y = test: BK channel mutant inhibitors and activators – cell-based, U2OS BacMam, thallium flux, beta subunits, selectivity assay, profiling panel (AID 1259406); conditions: U2OS BacMam BK variants, at 30 µM;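 further: initial slope of Thallos dye fluorescence rise after thallium is added; log ratio against the mean of 0.3% DMSO vehicle wells on the same plate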
# F380Y/beta2Delta = test: as above; conditions: U2OS BacMam BK variants, at 30 µM
# [17] = molecular target: Calcium-activated potassium channel subunit alpha-1 (Homo sapiens) + Leucine-rich repeat-containing protein 26 (Homo sapiens) (UniProt Q12791+Q2I0M4); test: as above; conditions: U2OS BacMam BK variants, F380Y/Slo1WT/gamma1, at 30 µM
# [18] = viability loss with induced miR-34 in A549 – imaging, A549 dox-inducible miR-34, nuclei and caspase counts, primary screen (AID 1347080;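 active means compounds whose cell count with miR-34 switched on is under 0.7 times the count with it off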); conditions: A549 miR-34 inducible, Hoechst nuclei count, 48 h
# [19] = measured here: epithelial PC-3E GFP cell survival
# [20] = measured here: mesenchymal TEM4-18 mCherry cell survival
# [21] = MELAS cybrid survival, CellTiter-Glo 48 h, stronger effect = higher value
# [22] = Rieske KO mouse fibroblast survival, CellTiter-Glo 72 h
# [23] = stronger effect = lower value, cell number ratio, induced over uninduced
# [24] = measured here: relative caspase fold change +Dox/-Dox
# [25] = measured here: total cells with miR-34 induction, stronger effect = lower value
# [26] = measured here: total cells without miR-34 induction
# Mitogen-activated protein kinase 7 (Homo sapiens), sequence (Q13164 whole entry, looked up, the tested form may be a part): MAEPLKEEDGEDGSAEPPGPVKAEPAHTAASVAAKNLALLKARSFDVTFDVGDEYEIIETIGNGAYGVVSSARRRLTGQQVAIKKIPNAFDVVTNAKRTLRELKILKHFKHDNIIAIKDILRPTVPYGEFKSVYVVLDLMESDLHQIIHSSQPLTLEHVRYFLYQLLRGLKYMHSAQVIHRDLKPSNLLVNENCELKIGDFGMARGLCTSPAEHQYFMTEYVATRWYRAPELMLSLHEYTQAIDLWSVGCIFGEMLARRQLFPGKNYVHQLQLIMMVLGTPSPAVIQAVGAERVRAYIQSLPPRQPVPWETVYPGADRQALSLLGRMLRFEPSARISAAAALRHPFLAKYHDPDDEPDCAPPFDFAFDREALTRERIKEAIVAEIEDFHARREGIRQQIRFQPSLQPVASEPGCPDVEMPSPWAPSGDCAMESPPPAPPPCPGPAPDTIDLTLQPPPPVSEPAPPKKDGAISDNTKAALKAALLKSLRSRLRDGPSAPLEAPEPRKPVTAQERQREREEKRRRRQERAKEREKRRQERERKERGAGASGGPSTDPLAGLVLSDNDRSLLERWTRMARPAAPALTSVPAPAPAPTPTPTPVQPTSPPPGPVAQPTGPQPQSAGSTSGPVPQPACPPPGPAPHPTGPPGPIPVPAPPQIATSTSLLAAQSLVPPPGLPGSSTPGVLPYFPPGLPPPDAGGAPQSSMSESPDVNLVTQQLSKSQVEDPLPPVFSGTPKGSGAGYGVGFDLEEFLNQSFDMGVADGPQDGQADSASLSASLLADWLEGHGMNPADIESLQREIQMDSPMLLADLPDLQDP
# NAD(+) hydrolase SARM1 (Homo sapiens), sequence (Q6SZW1 whole entry, looked up, the tested form may be a part): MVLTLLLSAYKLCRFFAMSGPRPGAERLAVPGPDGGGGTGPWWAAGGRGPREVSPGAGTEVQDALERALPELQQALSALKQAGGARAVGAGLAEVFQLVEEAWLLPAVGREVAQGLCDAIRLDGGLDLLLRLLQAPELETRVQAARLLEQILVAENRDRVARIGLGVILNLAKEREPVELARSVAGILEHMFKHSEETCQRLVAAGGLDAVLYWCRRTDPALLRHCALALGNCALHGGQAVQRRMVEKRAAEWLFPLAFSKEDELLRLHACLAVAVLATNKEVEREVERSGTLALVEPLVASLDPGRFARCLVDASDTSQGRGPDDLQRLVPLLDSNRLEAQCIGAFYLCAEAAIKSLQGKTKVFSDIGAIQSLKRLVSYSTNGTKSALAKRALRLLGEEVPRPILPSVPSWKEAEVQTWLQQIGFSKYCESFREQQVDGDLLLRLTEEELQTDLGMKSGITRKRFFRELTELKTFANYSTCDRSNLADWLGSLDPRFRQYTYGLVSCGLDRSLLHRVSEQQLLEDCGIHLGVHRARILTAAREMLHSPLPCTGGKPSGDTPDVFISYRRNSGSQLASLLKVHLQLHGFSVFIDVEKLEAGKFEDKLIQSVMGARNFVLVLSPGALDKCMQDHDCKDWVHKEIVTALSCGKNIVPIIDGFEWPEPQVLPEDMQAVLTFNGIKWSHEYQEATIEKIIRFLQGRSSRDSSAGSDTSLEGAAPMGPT
# 6-phosphogluconate dehydrogenase, decarboxylating (Homo sapiens), sequence (P52209 whole entry, looked up): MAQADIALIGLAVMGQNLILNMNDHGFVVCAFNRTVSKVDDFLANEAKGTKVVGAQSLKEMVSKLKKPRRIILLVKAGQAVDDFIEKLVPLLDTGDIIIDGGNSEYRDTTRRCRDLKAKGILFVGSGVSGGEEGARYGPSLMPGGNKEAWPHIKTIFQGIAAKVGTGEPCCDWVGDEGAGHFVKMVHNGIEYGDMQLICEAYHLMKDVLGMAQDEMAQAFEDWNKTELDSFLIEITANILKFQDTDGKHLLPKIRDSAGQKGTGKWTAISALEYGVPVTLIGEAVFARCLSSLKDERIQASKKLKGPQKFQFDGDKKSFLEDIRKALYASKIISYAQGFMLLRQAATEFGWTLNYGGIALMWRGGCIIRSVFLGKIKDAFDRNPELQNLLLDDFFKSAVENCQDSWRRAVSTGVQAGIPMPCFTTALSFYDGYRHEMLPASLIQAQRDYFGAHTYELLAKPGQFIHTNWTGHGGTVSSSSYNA
# Calcium-activated potassium channel subunit alpha-1 (Homo sapiens) + Leucine-rich repeat-containing protein 26 (Homo sapiens), sequence (Q2I0M4 whole entry, looked up, one chain of several): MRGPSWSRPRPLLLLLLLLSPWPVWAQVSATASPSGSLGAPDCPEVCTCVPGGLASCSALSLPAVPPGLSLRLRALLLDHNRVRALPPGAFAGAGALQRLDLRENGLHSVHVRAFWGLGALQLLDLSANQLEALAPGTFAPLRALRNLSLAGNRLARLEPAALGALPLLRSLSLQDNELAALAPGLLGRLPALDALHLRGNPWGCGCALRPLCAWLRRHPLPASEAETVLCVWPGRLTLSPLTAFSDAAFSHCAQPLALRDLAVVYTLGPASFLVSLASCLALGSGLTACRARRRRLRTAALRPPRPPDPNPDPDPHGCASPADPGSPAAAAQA
smiles,measurement,setting,value
O=C(CCCN1CC=C(n2c(=O)[nH]c3ccccc32)CC1)c1ccc(F)cc1,inhibition,[1],-5.15% (inactive)
same,inhibition,[2],-0.1% (inactive)
same,fluorescence ratio,[3],1 (inactive)
same,nuclear beta-catenin stimulation,[4]; at 10 µM,1% (inactive)
same,nuclear beta-catenin stimulation,"[4]; stimulation, at 2 µM",0.3%
same,insulin secretion stimulation,[5],2.7% (inactive)
same,viability decrease,[6],-5.9% (inactive)
same,tube area decrease,[7],16.2% (inactive)
same,GLP1 secretion stimulation,[8],-0.5% (inactive)
same,inhibition of viability,[9],28.5% (inactive)
same,viability decrease (inhibition),[10],10.4% (inactive)
same,viability decrease (inhibition),[11],3.7% (inactive)
same,inhibition,[12],12.8% (inactive)
same,red/green cell ratio (normalised),[13],0.96 (inactive)
same,normalised cell number,[13]; [19],0.94
same,normalised cell number,[13]; [20],0.9
same,z-score,[14]; [21],-0.163 (inactive) and 0.567 (inactive)
same,z-score,[14]; [22],-0.119 and 0.175
same,remaining NAD,[15],10 nM (inactive)
same,luciferase signal,[16],68 AU (inactive)
same,log fold change Tl+ flux,F380Y,0.0359 (inactive)
same,log fold change Tl+ flux,F380Y/beta2Delta,0.058 (inactive)
same,log fold change Tl+ flux,[17],-0.0307 (inactive)
CCCCC1=NC2(CCCC2)C(=O)N1Cc1ccc(-c2ccccc2-c2nn[nH]n2)cc1,inhibition,[1],-3.56% (inactive)
same,inhibition,[2],3.75% (inactive)
same,fluorescence ratio,[3],1.03 (inactive)
same,nuclear beta-catenin stimulation,[4]; at 10 µM,1.9% (inactive)
same,nuclear beta-catenin stimulation,"[4]; stimulation, at 2 µM",0.1%
same,insulin secretion stimulation,[5],1.8% (inactive)
same,viability decrease,[6],-43% (inactive)
same,tube area decrease,[7],-17.7% (inactive)
same,GLP1 secretion stimulation,[8],-0.1% (inactive)
same,inhibition of viability,[9],-0.43% (inactive)
same,viability decrease (inhibition),[10],-11.7% (inactive)
same,viability decrease (inhibition),[11],-12.4% (inactive)
same,inhibition,[12],-3.55% (inactive)
same,red/green cell ratio (normalised),[13],1.43 (inactive)
same,normalised cell number,[13]; [19],0.82
same,normalised cell number,[13]; [20],1.18
same,fold change,[18]; [23],0.939 (inactive) and 0.866 (inactive)
same,fold change,[18]; [24],1.55 and 6.32
same,cell count,[18]; [25],7090 and 11900
same,cell count,[18]; [26],7550 and 13800
same,z-score,[14]; [21],-0.829 (inactive)
same,z-score,[14]; [22],-0.504
same,remaining NAD,[15],10 nM (inactive)
same,luciferase signal,[16],56 AU (inactive)
same,log fold change Tl+ flux,F380Y,0.0685 (inactive)
same,log fold change Tl+ flux,F380Y/beta2Delta,0.0508 (inactive)
same,log fold change Tl+ flux,[17],-0.00804 (inactive)
Cn1c(=O)c2[nH]cnc2n(C)c1=O,inhibition,[1],0.45% (inactive)
same,inhibition,[2],-2.76% (inactive)
same,fluorescence ratio,[3],1 (inactive)
same,nuclear beta-catenin stimulation,[4]; at 10 µM,1.1% (inactive)
same,nuclear beta-catenin stimulation,"[4]; stimulation, at 2 µM",0.3%
same,insulin secretion stimulation,[5],0.2% (inactive)
same,viability decrease,[6],0.3% (inactive)
same,tube area decrease,[7],-10.1% (inactive)
same,GLP1 secretion stimulation,[8],-0.8% (inactive)
same,inhibition of viability,[9],6% (inactive)
same,viability decrease (inhibition),[10],20.4% (inactive)
same,viability decrease (inhibition),[11],-2.35% (inactive)
same,inhibition,[12],4.58% (inactive)
same,remaining NAD,[15],10 nM (inactive)
same,luciferase signal,[16],96 AU (inactive)
same,log fold change Tl+ flux,F380Y,0.0321 (inactive)
same,log fold change Tl+ flux,F380Y/beta2Delta,-0.0514 (inactive)
same,log fold change Tl+ flux,[17],-0.0341 (inactive)
C[C@H]1C[C@@H]2[C@H]([C@@H](O)C[C@@]3(C)[C@H]2CC[C@]3(O)C(=O)CO)[C@@]2(C)C=CC(=O)C=C12,inhibition,[1],-1.36% (inactive)
same,inhibition,[2],1.81% (inactive)
same,fluorescence ratio,[3],1.04 (inactive)
same,nuclear beta-catenin stimulation,[4]; at 10 µM,-1.3% (inactive)
same,nuclear beta-catenin stimulation,"[4]; stimulation, at 2 µM",0%
same,insulin secretion stimulation,[5],2.2% (inactive)
same,viability decrease,[6],-8.4% (inactive)
same,tube area decrease,[7],-6.1% (inactive)
same,GLP1 secretion stimulation,[8],1% (inactive)
same,inhibition of viability,[9],2.5% (inactive)
same,viability decrease (inhibition),[10],3.7% (inactive)
same,viability decrease (inhibition),[11],-5% (inactive)
same,inhibition,[12],12.4% (inactive)
same,fold change,[18]; [23],0.959 (inactive) and 0.809 (inactive) and 0.808 (inactive)
same,fold change,[18]; [24],0.739 and 1.35 and 1.33
same,cell count,[18]; [25],7180 and 6410 and 5950
same,cell count,[18]; [26],7490 and 7930 and 7360
same,z-score,[14]; [21],0.0891 (inactive) and -0.0037 (inactive)
same,z-score,[14]; [22],-0.286 and 1.09
same,remaining NAD,[15],10 nM (inactive)
same,luciferase signal,[16],100 AU (inactive)
same,log fold change Tl+ flux,F380Y,0.00302 (inactive)
same,log fold change Tl+ flux,F380Y/beta2Delta,0.00102 (inactive)
same,log fold change Tl+ flux,[17],-0.0378 (inactive)
